Inconclusive results are not listed. The source made the active and inactive calls. Calls come from the whole dose curve.
What follows are compounds tested against Atrial natriuretic peptide receptor 1 (Homo sapiens) (UniProt P16066) (assay: Natriuretic polypeptide receptor (hNpr1) antagonism - Pilot screen (AID 1347049)). Conditions: hNpr1 cells, antagonist mode cGMP read-out; series mostly up to 57.5 µM.
Experimental: In order to identify small molecular compounds that inhibit the hNpr1 receptor we developed a high-throughput assay to measure inhibition of the guanylate cyclase activity of the receptor. cGMP production was measured using a circular permutated Firefly luciferase (FLuc) enzyme functionally linked to the cGMP binding domain of human phosphodiesterase 5 (GloSensor technology pGS-40F, (Fan, F. et al. 2008). The cGMP-sensor was expressed in human embryonic kidney 293 (HEK-293) cells and FLuc activity was measured after stimulation with hNrp agonist peptide. hNrp agonists activates the receptor's associated guanylyl cyclase (GC) domain producing cGMP which then binds to the GloSensor resulting in FLuc activation, the enzymatic activity of which can be measured as bioluminescence with addition of luciferin substrate.
F. Fan, B. F. Binkowski, B. L. Butler, P. F. Stecha, M. K. Lewis, K. V. Wood, Novel genetically encoded biosensors using firefly luciferase. ACS Chem Biol 3, 346-351 (2008).
This assay was initially piloted by testing with a small diversity library of compounds with known pharmacological activity.
PROTOCOL TABLES (as described by Inglese J, Shamu CE and Guy RK. 2007)
SEQUENCE No. (e.g., 1, 2, 3, etc.); […] (e.g., Cells, Incubation, Reagent, etc.); VALUE and DESCRIPTION.
1. Cells. Seed 1500 HEK293 cGMP-sensor cells expressing hNpr1 per well in 4uL into Greiner 1536-well white/solid bottom high base, tissue culture-treated plates.
2. Incubation. Incubate plated cells at 37C in 5% CO2, 95% RH overnight.
3. Reagent. Add 1uL per well GloSensor reagent from Promega (2% final concentration) or CO2 independent media vehicle control to respective columns of Greiner 1536-well plates.
4. Incubation. Incubate plated cells at room temperature for 2 h, protect from light.
5. Compounds. Library compounds and A-71915 control added at 23 nL per well, transferred by Pin Tool.
6. Incubation. Incubate plated cells for 30 min. at room temperature, protect from light.
7. Detector. GloSensor baseline pre-read luminescence measured using CCD-based camera (Viewlux).
8. Compound. Add 1uL of hNppA peptide to 0.1 nM final concentration to stimulate hNpr1 or CO2 independent media as vehicle control.
9. Incubation. Incubate treated cells at room temperature for 20 min., protect from light.
10. Detector. GloSensor post-hNppA luminescence measured using CCD-based camera (Viewlux).
NOTES (numbers refer to Sequence numbers above)
1. HEK293 cells expressing hNpr1 and GIP/pGS-40F grown to 85-95% confluence (48-72 h) in T175 culture flasks (CO2 independent media supplemented with 10% FBS, 1% Pen/Strep antibiotics and 1 ug/mL puromycin). Trypsinize and harvest cells from T175 culture flasks and filter through 40 um cell strainer. Cells counted with Invitrogen Countess (30,000,000 - 50,000,000 cells/flask). Cells diluted to a final concentration of 375 cells/uL in CO2 independent media and a Millipore multidrop used to dispense 1500 cells per well (4uL/well) into 9 x 1536-well Greiner White/Solid bottom, high base tissue-culture treated (TC) plates and one Aurora 1536-well Black/Clear bottom, low base, TC plate (for visual inspection of cell health throughout the duration of the assay).
2. Cells incubated overnight at ambient temperature, 24 h. at 37C in 95% RH incubator protected from light, covered with metal lid with gas-exchange holes.
3. Prepare GloSensor Reagent (Promega): Reconstitute GloSensor luciferase substrate by adding 8.2mL Hepes buffer to 250mg substrate, mix well, protect from light and stored at -80C. Prepare a fresh 12% GloSensor solution in CO2 independent supplemented plating media (see above). Mix well and store at ambient temperature, protected from light. 1uL 12% GloSensor Luciferase Reagent added (2% final concentration) to respective columns of 9 x 1536-well Greiner plate with BioRaptr, 1uL CO2 independent plating media added to respective columns as vehicle control with BioRaptr.
4. […]

Atrial natriuretic peptide receptor 1 (Homo sapiens), sequence (P16066 whole entry, looked up, the tested form may be a part): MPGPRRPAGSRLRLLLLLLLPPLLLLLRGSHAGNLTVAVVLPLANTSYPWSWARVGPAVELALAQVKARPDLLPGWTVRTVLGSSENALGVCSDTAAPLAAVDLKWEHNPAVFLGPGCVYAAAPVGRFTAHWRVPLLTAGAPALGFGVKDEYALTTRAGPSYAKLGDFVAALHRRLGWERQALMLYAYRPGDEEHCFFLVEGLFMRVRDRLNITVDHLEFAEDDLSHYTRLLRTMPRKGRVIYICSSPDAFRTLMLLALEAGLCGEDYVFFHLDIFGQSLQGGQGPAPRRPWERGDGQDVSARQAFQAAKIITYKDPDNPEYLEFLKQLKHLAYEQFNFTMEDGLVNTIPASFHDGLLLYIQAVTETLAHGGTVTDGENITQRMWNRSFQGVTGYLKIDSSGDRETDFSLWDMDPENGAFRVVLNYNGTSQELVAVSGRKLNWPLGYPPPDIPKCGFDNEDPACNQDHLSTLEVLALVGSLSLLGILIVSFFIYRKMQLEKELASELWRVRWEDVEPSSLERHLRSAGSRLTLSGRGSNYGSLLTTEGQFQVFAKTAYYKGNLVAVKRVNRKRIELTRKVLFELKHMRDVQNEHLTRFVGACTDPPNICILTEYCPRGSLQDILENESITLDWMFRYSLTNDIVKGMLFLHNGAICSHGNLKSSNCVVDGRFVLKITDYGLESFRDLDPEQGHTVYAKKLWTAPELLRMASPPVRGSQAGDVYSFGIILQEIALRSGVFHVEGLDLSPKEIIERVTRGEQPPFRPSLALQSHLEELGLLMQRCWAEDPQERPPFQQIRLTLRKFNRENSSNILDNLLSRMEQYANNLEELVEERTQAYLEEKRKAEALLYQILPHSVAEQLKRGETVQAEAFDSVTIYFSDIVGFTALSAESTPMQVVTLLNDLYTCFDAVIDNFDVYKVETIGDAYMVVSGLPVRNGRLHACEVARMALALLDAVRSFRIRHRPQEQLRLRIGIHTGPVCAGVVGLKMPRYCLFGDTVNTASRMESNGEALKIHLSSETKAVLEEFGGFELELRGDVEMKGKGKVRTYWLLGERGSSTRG

SMILES | outcome
O=C(Nc1nc2ccccc2n1CCN1CCOCC1)c1cccc([N+](=O)[O-])c1 | inactive
CN1CCN(CCCN2c3ccccc3Sc3ccc(C(F)(F)F)cc32)CC1 | inactive
Nc1ncnc2nc(-c3ccc(N4CCOCC4)nc3)cc(-c3cccc(Br)c3)c12 | inactive
NC[C@H](O)c1ccc(O)c(O)c1 | inactive
OC(CN1CCC(Cc2ccc(F)cc2)CC1)c1ccc(Cl)cc1 (stereo not given) | inactive
Clc1cccc(Cl)c1NC1=NCCN1 | inactive
Cc1[nH]c(=O)c(C#N)cc1-c1ccc2nccn2c1 | inactive
Nc1nc2ccc(OC(F)(F)F)cc2s1 | inactive
C1COC(NC(C2CC2)C2CC2)=N1 | inactive
NS(=O)(=O)c1cc2c(cc1Cl)NC=NS2(=O)=O | inactive
CCN(CC)CCCC(C)Nc1ccnc2cc(Cl)ccc12 (stereo not given) | inactive
CCCCNc1cc(C(=O)O)cc(S(N)(=O)=O)c1Oc1ccccc1 | inactive
CC(C)(C)NCC(O)c1ccc(O)c(CO)c1 (stereo not given) | inactive
CCOC(=O)C1=C[C@]2(CC)CCCN3CCc4c(n1c1ccccc41)[C@@H]32 | inactive
Cc1cccc(-c2[nH]c(C(C)(C)C)nc2-c2ccc3nccnc3c2)n1 | inactive
O=C1CCC(N2C(=O)c3ccccc3C2=O)C(=O)N1 (stereo not given) | inactive
Cc1ccccc1C(OCCN(C)C)c1ccccc1 (stereo not given) | inactive
O=NN(CCCl)C(=O)NCCCl | inactive
CCOC(=O)N1CCC(=C2c3ccc(Cl)cc3CCc3cccnc32)CC1 | inactive
CCCC(CCC)C(=O)O | inactive

SMILES | outcome
Cc1oncc1C(=O)Nc1ccc(C(F)(F)F)cc1 | inactive
CCC(C)N(C)C(=O)c1cc2ccccc2c(-c2ccccc2Cl)n1 (stereo not given) | inactive
Cc1[nH]c(=O)c(C#N)cc1-c1ccncc1 | inactive
NC(N)=NC(=O)c1nc(Cl)c(N)nc1N | inactive
Nc1ccc(S(=O)(=O)Nc2ccnn2-c2ccccc2)cc1 | inactive
CC(C)(Sc1ccc(CCN(CCCCC2CCCCC2)C(=O)NC2CCCCC2)cc1)C(=O)O | inactive
OC(CCN1CCCCC1)(c1ccccc1)C1CC2C=CC1C2 (stereo not given) | inactive
NCCc1ccc(O)c(O)c1 | inactive
O=C(O)COCCN1CCN(C(c2ccccc2)c2ccc(Cl)cc2)CC1 (stereo not given) | inactive
O=C1CCc2cc(OCCCCc3nnnn3C3CCCCC3)ccc2N1 | inactive
NC(=O)c1cnccn1 | inactive
Cc1ccc(N(CC2=NCCN2)c2cccc(O)c2)cc1 | inactive
N[C@@H]1CONC1=O | inactive
N=c1nc(N2CCCCC2)cc(N)n1O | inactive
Cn1cnc([N+](=O)[O-])c1Sc1ncnc2nc[nH]c12 | inactive
Cc1cn[nH]c1 | inactive
NNCCc1ccccc1 | inactive
CC(=O)Oc1ccccc1C(=O)O | inactive
CC(C[N+](C)(C)C)OC(N)=O (stereo not given) | inactive
CCn1cc(C(=O)O)c(=O)c2cc(F)c(N3CCNC(C)C3)c(F)c21 (stereo not given) | inactive
